From PubChem
In the library only some 2.3% were active in any assay of this set; here they are far more common.
TRPV1 ag = agonists of human vanilloid receptor 1 (TRPV1) | activation, % at 8.33 µM | Q8NER1 | hit rate 0.19% among 320,000 | TRPV1-expressing cells, Fluo-8 calcium influx, agonist mode; in the data active = activation above about 80%; inconclusive = between about 30% and that limit; also: 0% is about no effect
Target sequence (Q8NER1 whole entry, looked up): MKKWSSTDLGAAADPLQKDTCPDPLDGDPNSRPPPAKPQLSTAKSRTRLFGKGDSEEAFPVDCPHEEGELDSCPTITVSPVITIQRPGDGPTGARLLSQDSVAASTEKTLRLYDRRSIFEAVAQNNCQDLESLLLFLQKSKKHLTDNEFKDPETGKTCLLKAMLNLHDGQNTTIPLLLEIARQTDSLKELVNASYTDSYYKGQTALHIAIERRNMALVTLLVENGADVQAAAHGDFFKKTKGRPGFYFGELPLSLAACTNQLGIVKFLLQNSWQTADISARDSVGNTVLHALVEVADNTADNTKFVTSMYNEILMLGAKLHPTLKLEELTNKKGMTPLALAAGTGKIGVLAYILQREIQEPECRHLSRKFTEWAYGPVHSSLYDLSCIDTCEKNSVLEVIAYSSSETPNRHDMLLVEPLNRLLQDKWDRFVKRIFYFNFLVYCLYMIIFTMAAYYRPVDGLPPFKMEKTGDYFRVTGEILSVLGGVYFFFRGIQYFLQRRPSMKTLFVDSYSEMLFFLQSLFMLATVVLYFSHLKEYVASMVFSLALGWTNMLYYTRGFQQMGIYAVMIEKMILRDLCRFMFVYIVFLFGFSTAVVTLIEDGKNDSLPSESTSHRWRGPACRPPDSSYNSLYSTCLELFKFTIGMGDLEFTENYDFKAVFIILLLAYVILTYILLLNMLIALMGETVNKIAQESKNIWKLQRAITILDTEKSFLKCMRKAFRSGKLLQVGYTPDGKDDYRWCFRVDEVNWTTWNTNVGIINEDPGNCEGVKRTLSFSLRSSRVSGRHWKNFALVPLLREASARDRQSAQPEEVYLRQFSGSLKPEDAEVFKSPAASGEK
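Fluo-8 calcium influx in TRPV1-expressing cells, kinetic read (ex 480/em 520 nm). Compound added and read 3 min for agonist activity, followed by capsaicin at EC20 final and 2 min further read for enhancement.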
ELG1 repair inh = inhibitors of ELG1-dependent DNA repair in HEK293T cells. HEK293T ELG1-luciferase reporter, luminescence, 16 h; DNA damage induced by 5-fluorouridine. hit rate 2.3% among 330,000. Potency, µM (top dose mostly 46.1 µM), without a hit: top-dose activity change, negative = inhibition, hits mostly inhibitors; also: potency is read from the fitted curve at half-maximal effect; % is scaled to controls: 0 for no effect and ±100 for the full control effect; nearly all actives have a fitted effect of over 55% in size
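Cells (2,000 per well) received 5-fluorouridine plus test compound or DMSO and were incubated 16 hr at 37 °C, 5% CO2. Luciferase activity was read by luminescence 30 min after ONE-Glo addition; signal suppression marked inhibition of damage-induced ELG1 function.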
Giardia killer = kills Giardia lamblia. Giardia lamblia trophozoite viability. activity change, % at 7.66 µM, hits read low. hit rate 0.15% among 340,000. AID 540267; in the data active = activity change below about -80%; inconclusive = between about -30% and that limit;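 also: parasites exposed to compound for two days anaerobically before the ATP read; % is scaled to controls: 0 for no effect and ±100 for the full control effect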
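Trophozoites 100 cells/well + cpd; 48 hrs, 37 deg C, anaerobic. ATPLite 1-Step added, 15-30 min RT, luminescence read (ATP-based viability).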
FUS suppressor = FUS proteinopathy suppression in yeast; S. cerevisiae FUS-expressing, growth rescue, OD600, 24 h; Potency, µM (top dose mostly 76.6 µM), actives largely listed as activators; hit rate 0.24% among 390,000;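 also: potency is read from the fitted curve at half-maximal effect; plate controls were DMSO vehicle for no effect and reference control for full effect; nearly all actives have a fitted effect of over 55% in size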
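Yeast FUS proteinopathy model; galactose-induced FUS (2%), starting OD 0.005. Cpds in dilution series, 24hr, 30C, 99% humidity. Abs 600 nm growth. Pos ctrl CP55940 (top 92uM final); neg ctrl DMSO.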
TRPV1 potentiator = enhances activation of the human vanilloid receptor TRPV1. Q8NER1. TRPV1-expressing cells, Fluo-8 calcium influx, capsaicin EC20 potentiation. potentiation, % at 8.33 µM. hit rate 0.02% among 320,000. AID 540277; in the data active = potentiation above about 80%; inconclusive = between about 30% and that limit; also: 0% is about no effect
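TRPV1-expressing cells were cultured overnight at 35.5C and loaded with Fluo-8 calcium dye for 40 to 90 min at room temperature. After a 10 s baseline, compound was added and calcium influx was read kinetically for 3 min (ex 480/em 520 nm).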
Numbers without * were called inactive; i = inactive; ? = inconclusive; nt = not tested or not shown. Unless noted, calls follow the shape of the dose curve; as a rule, active = well fitted curve in the direction sought with a large enough effect; inconclusive = small, poorly fitted or top-dose-only effect, or another doubt; inactive = no such curve, though single readings can be large; an effect the other way counts as inactive or inconclusive.

SMILES	TRPV1 ag	ELG1 repair inh	Giardia killer	FUS suppressor	TRPV1 potentiator
COc1ccc(-c2nn(-c3ccccc3)cc2/C=C/C(=O)NCCCn2ccnc2)cc1OC	?	16µM*	-2	i	0
Cc1cc(C(=O)CN2C(=O)C(=O)N(Cc3ccccc3)C2=O)c(C)n1CC1COc2ccccc2O1 (configuration not stated)	2	6.5µM*	10	i	1
CCC(C)(C)n1nnnc1CN1CCC(NC(=O)c2ccc(Br)cc2)CC1	13	?	-8	i	-13
O=C(c1ccco1)N1CCN(c2ncnc3scc(-c4ccccc4)c23)CC1	0	?	-1	i	7
O=C(OCCN1C(=O)c2ccccc2C1=O)c1cc(=O)[nH]c2ccccc12	2	-1%	-5	i	24
COc1ccc(-c2c(C)nn3c(N4CCN(c5ccccc5F)CC4)cc(C)nc23)cc1OC	nt	nt	nt	i	nt
O=[N+]([O-])c1cnc2ccccn12	-4	1%	-82*	i	-21
COCc1cc(C)nc2sc3c(=O)n(-c4cc(C)ccc4C)nnc3c12	nt	nt	nt	i	nt
COc1cccc(NC(=O)CSCc2cc(=O)c3ccc(C)c(C)c3[nH]2)c1	nt	nt	nt	i	nt
CCN(c1ccccc1)S(=O)(=O)c1cc(C(=O)Nc2ccc(F)c(F)c2)ccc1F	3	21µM*	-5	i	-7
O=C(Nc1ccc(F)cc1)c1ccc(S(=O)(=O)N2CCOCC2)o1	?	16µM*	-3	i	-27
O=C(Nc1cc(S(=O)(=O)N2CCOCC2)ccc1N1CCCCC1)c1ccccc1	?	?	-2	nt	-13
Cc1ccccc1-n1c(SCC(=O)c2cc(C)n(C)c2C)nnc1-c1ccncc1	3	11µM*	-3	?	25
Cc1cccc(C(=O)Nc2nnc(-c3cccnc3)o2)c1	2	-23%	7	i	18
CSCCOC(=O)C1=C(C)NC(=O)NC1c1ccc2c(c1)OCO2 (configuration not stated)	0	-13%	11	i	1
COC(=O)c1cc2sccc2n1Cc1nc(-c2ccc(C)cc2)oc1C	nt	nt	nt	i	nt
Cc1ccc(NC(=O)C2CCN(c3nc4ccccc4nc3C(F)(F)F)CC2)cc1F	nt	nt	nt	i	nt
COc1cccc(-c2nc(CS(=O)(=O)CC(=O)NCCc3ccc(OC)cc3OC)c(C)o2)c1	12	23µM*	-5	i	-6
CC(=O)c1cccc(NC(=O)Nc2ccc3c(c2)N(C)C(=O)CS3)c1	15	13µM*	4	i	-28
c1ccc2c(c1)Nc1ccncc1S2	-4	18µM*	-2	i	3
COc1cc(NC(=O)c2ccco2)c(C(=O)OCC(=O)c2c[nH]c3ccccc23)cc1OC	-1	8.2µM*	-4	i	24
COc1ccc(CCNc2nc(-c3cccnc3)cs2)cc1OC	7	?	-11	i	-6
COc1cc(NC(=O)C2CCCN(S(=O)(=O)c3cccc4nsnc34)C2)cc(OC)c1 (configuration not stated)	0	23µM*	-27	i	11
COc1cc2c(=O)c(C(=O)c3ccc(F)cc3)cn(Cc3cccc(F)c3)c2cc1OC	nt	nt	nt	i	nt
CCOc1ccc(-c2cc3c(=O)n(Cc4nc(-c5ccccc5OCC)oc4C)ccn3n2)cc1Cl	nt	nt	nt	i	nt
SMILES	TRPV1 ag	ELG1 repair inh	Giardia killer	FUS suppressor	TRPV1 potentiator
CC(=O)c1ccc(Nc2nc3ccccc3nc2NS(=O)(=O)c2cccs2)cc1	1	12µM*	-1	i	-6
CC1(C)Cc2c(c(N3CCCC3)nc3sc4c(N5CCN(CCO)CC5)ncnc4c23)CO1	2	8.2µM*	21	i	13
CCc1ccc(S(=O)(=O)Nc2cccc(C3OCCCO3)c2)cc1	5	12µM*	5	i	7
Cc1ccc(NC(=O)CCS(=O)(=O)c2cccc3nsnc23)c(C)c1	nt	nt	nt	i	nt
COc1ccc(OC)c(NC(=O)C2CCCN(S(=O)(=O)c3cccc4nsnc34)C2)c1 (configuration not stated)	6	21µM*	12	i	9
COc1ccc(Nc2ncnc3ccc(C)cc23)cc1	81*	?	-8	i	16
O=c1[nH]c2ccc(NCc3ccccc3OCc3ccc(Cl)cc3)cc2[nH]1	28	8.2µM*	-4	i	2
O=[N+]([O-])c1ccc(C(O)C(CO)NC(=S)Nc2ccccc2)cc1 (configuration not stated)	0	8.2µM*	-22	i	2
C=CCn1c(SCC(=O)NCC2CCCO2)nc2c([nH]c3ccccc32)c1=O (configuration not stated)	1	4.1µM*	24	i	9
O=C(NCc1nc2ccccc2[nH]1)C1=C[C@H](C2CCCCC2)C[C@H](OCCCCO)O1	nt	nt	-22	i	nt
COc1ccc(-c2nc(CSCC(=O)N3CCN(c4cccc(C)c4C)CC3)c(C)o2)cc1OC	nt	nt	nt	25µM*	nt
Cc1cccc(NC(=O)c2ccc3snnc3c2)c1C	nt	nt	nt	i	nt
CC(C)Cc1nnc(NC(=O)CCC(=O)N2CCN(c3ccc([N+](=O)[O-])cc3)CC2)s1	-2	9.2µM*	13	i	-1
Cc1oc(-c2cccc3ccccc23)nc1CN1CCN(c2ncnc3ccccc23)CC1	9	15µM*	24	i	6
CC(C)c1ccc(NC(=O)Cn2cc(S(=O)(=O)Cc3ccccc3Cl)c3ccccc32)cc1	nt	nt	nt	i	nt
COc1ccc(CCNC(=O)c2ccc(CN3CCC(Cc4ccccc4)CC3)cc2)cc1OC	8	-16%	29	nt	-9
CC(C)N1C(=O)/C(=C/c2nc3ccccc3c(=O)n2-c2ccccc2)c2ccccc21	9	21µM*	12	nt	-6
CC(C(=O)Nc1ccccc1)n1nnc2sc3c(c2c1=O)CCCC3 (configuration not stated)	nt	nt	nt	i	nt
O=C(Cn1cnc2cc([N+](=O)[O-])ccc2c1=O)Nc1cccc2ccccc12	-4	-9%	18	i	2
Cn1cc(/C=C(\C#N)C(=O)Nc2ccccc2O)c2ccccc21	?	8.2µM*	9	i	-11
COc1ccc(S(=O)(=O)Nc2cccc(-c3ccc(N4CCC(C)CC4)nn3)c2)c(OC)c1	nt	nt	nt	i	nt
O=C(Cc1ccccc1)Nc1ccc(NC(=O)C2CCCCC2)nc1	-2	5.2µM*	-17	i	1
COc1ccc(CN(Cc2cc3cc4c(cc3[nH]c2=O)OCO4)C(=O)NC2CCCCC2)cc1	8	16µM*	3	?	10
CCOC(=O)N1CCN(CC(=O)Nc2c(C(=O)OC)[nH]c3ccccc23)CC1	29	?	6	i	-20
